Hits are enriched below; roughly 7.4% of the tested compounds scored in any of these assays.
FLuc modulator: firefly luciferase modulation, counter-screen for miR-21 project | purified FLuc, Km substrates, luminescence inhibition | 6.9% of 360,000 active | Potency, µM (series often up to 57.5 µM), without a hit: top-dose activity change, negative = inhibition, hits mostly inhibitors | P08659;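 note: plate controls were vehicle for no effect and reference inhibitor for full effect; nearly all actives have a fitted effect of over 55% in size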
Target sequence (P08659 whole entry, looked up): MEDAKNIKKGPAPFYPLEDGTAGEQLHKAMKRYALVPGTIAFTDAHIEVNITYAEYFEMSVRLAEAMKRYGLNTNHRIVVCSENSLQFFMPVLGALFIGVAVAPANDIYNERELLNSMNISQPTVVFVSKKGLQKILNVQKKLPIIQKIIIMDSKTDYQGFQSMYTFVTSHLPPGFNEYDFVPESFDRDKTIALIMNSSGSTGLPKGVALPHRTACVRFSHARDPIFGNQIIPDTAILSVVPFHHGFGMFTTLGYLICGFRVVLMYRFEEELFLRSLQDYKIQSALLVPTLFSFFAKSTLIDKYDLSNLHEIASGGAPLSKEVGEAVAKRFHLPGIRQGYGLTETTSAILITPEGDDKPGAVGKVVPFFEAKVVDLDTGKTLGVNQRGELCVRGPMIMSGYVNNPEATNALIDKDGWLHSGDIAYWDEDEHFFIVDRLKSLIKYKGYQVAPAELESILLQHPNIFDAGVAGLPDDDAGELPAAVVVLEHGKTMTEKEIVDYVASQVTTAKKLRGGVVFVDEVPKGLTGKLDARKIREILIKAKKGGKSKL
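Biochemical qHTS of compounds, final roughly 60 µM downward over six points, against 10 nM purified firefly luciferase using Km concentrations of substrates (10 uM D-luciferin, 10 uM ATP) in Tris acetate pH 7.5 buffer; luminescence output.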
Rab9 promoter act: Rab9 promoter activation; 2.8% of 320,000 active; Potency, µM (top dose mostly 9.22 µM), for inactives: top-dose activation, negative = inhibition, usual class: activators; AID 485297; Huh7 Rab9 promoter-luciferase reporter, luminescence, 24 h; note: % of control where 0% means no effect; nearly all actives have a fitted effect of over 60% in size
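Steps: seed 1500 Huh7 Rab9-luc cells per well, rest 2 h at 37 °C; add compound in DMSO; incubate 24 h; add luciferase reagent, 10 min ambient; read luminescence.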
NPC1 prom act: activates the NPC1 promoter; Huh7 NPC1 promoter luciferase reporter, 24 h; Potency, µM (doses to about 9.22 µM), for inactives: at the highest dose activation, actives largely listed as activators; 2.4% of 320,000 active; AID 485313; note: % of control where 0% means no effect; nearly all actives have a fitted effect of over 60% in size
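Huh7 cells stably carrying NPC1 promoter–luciferase, plated in Opti-MEM with 10% FBS for 2 h, were exposed to compound in DMSO for 24 h at 37 °C; luciferase reagent was added for 10 min and luminescence read.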
ELG1 genotox: inducers of genotoxicity in HEK293T ELG1-luciferase cells; HEK293T ELG1-luciferase reporter, luminescence, 16 h; Potency, µM (titrated, usually from 46 µM), for inactives: at the highest dose activity change, positive = activation, hits mostly activators; 1.3% of 330,000 active; note: % of control where 0% means no effect; nearly all actives have a fitted effect of over 60% in size
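Genotoxic stress is detected as increased luminescence from luciferase-tagged ELG1 in HEK293T cells, measured with ONE-Glo after a 16 hr treatment at 37 °C.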
SMN2 splice up: SMN2 splice variant enhancement; HEK293 SMN2-luciferase splicing reporter, luminescence, 30-36 h; Potency, µM (series often up to 46.1 µM), for inactives: top-dose activity change, positive = activation, most hits filed as activators; 2.8% of 210,000 active; note: % of control where 0% means no effect; nearly all actives have a fitted effect of over 55% in size
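qHTS luciferase splicing reporter: luminescence rises when SMN2 exon 7 is included in transfected HEK293 cells. Compound exposure lasted 30-36 h at 37C, with 4.5 mM final sodium butyrate as control, followed by a ONE-Glo read.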
* marks the source's active call; other numbers are inactive results; ? = inconclusive; nt = not tested or not shown; [ ] = remark or other dose. Calls come from the whole dose curve; as a rule, active = well fitted curve in the direction sought with a large enough effect; inconclusive = small, poorly fitted or top-dose-only effect, or another doubt; inactive = no such curve, though single readings can be large; an effect the other way counts as inactive or inconclusive. Potency is the fitted concentration of half-maximal effect.

SMILES | FLuc modulator | Rab9 promoter act | NPC1 prom act | ELG1 genotox | SMN2 splice up
O=C(c1ccco1)N1CCN(c2ncnc3c(-c4ccc(Cl)cc4)nsc23)CC1 | 6.01µM* | 8.8% | 0.9% | ? | nt
COc1ccc(/C=C2/C(=O)N(c3c(F)c(F)c(F)c(F)c3F)N=C2C)cc1 | ? | -2.0% | 1.9% | 13.5% | nt
O=C(c1ccco1)N1CCN(c2ncnc3c2oc2ccccc23)CC1 | 23.9µM* | 1.9% | -1.7% | ? | 4.0%
CCC(C)NC(=O)c1cc2cc3ccc(OC)cc3nc2s1 (stereo not drawn) | 3.01µM* | 0.355µM* | 0.562µM* | ? | 12.6µM*
CCNc1c(NS(=O)(=O)c2ccc([N+](=O)[O-])cc2)c(=O)oc2ccccc12 | 3.5% | -7.1% | -1.8% | 28.3% | nt
Cc1cccc2c1-c1sc(C(=O)N3CCc4ccccc4C3)cc1CO2 | ? | 3.2% | 0.2% | -3.2% | 15.0%
Nc1nc(-c2cc(-c3ccccc3)no2)cs1 | 3.01µM* | 1µM* | 1µM* | 2.06µM* | nt
CCOc1ccccc1C(=O)N/N=C/c1coc2ccc(Cl)cc2c1=O | -1.5% | -0.6% | -0.6% | -0.4% | nt
COc1ccc(Nc2nc(N)nc(CCl)n2)cc1 | 6.01µM* | -47.6% | nt | ? | nt
COc1ccc2oc(=O)c(-c3csc(Nc4ccc(O)cc4)n3)cc2c1 | 3.01µM* | 14.0% | 0.1% | -0.9% | ?
N#Cc1nc(-c2ccc(F)cc2)oc1NCCCn1ccnc1 | -17.2% | 26.0% | 12.6% | 7.3% | 26.7%
O=C(N/N=C/c1ccc2c(c1)OCO2)c1ccc(Br)o1 | 4.78µM* | 2.82µM* | 4.47µM* | 10.3µM* | 12.6µM*
COc1cccc(NC(=O)Nc2ccc(CC(=O)O)cc2)c1 | 19µM* | 2.2% | -7.1% | 1.1% | -8.2%
CCOC(=O)c1ccccc1NC(=O)NC(C)c1c(-n2cccc2)sc(C)c1C (stereo not drawn) | -8.2% | nt | nt | nt | -3.2%
CN(C(=O)CSc1cn(CC(=O)N2CCCC2)c2ccccc12)c1ccccc1 | 4.5% | nt | nt | nt | nt
O=C(N/N=C/c1ccco1)c1ccc(Br)o1 | -11.1% | -2.0% | -3.0% | 2.8% | 3.5%
O=c1nc2sc3ccccc3n2c(=O)n1-c1ccc(Cl)cc1 | -5.7% | 2.82µM* | 3.16µM* | ? | 20µM*
CCOc1ccc(OCC(=O)Nc2nccs2)cc1 | 0.953µM* | ? | 0.501µM* | 0.92µM* | 5.01µM*
CC(=O)N1N=C(c2ccc(C)cc2)CC1c1ccc2c(c1)OCO2 (stereo not drawn) | 15.1µM* | ? | 2.82µM* | ? | nt
O=C1OC(/C=C/c2ccc(Cl)cc2)=NC/1=C/c1ccco1 | -12.5% | -4.2% | 0.1% | 1.3% | -8.8%
CCOC(=O)c1cnn(-c2ccc(C(F)(F)F)cn2)c1N | 10.7µM* | ? | ? | ? | ?
CCCc1nc2ccccc2n1CC(O)COc1ccc(C(=O)OC)cc1 (stereo not drawn) | -19.6% | nt | nt | nt | -6.4%
CC(=O)Nc1ccc(NC(=O)Nc2ccccc2)cc1 | 16.9µM* | ? | ? | 16.7% | nt
CCc1ccc(C(=O)OCC(=O)N(CCOC)c2c(N)n(Cc3ccccc3)c(=O)[nH]c2=O)cc1 | 3.0% | 1.6% | 2.4% | 7.2% | nt
CC(C)=C1CCC(C)CC1=O (stereo not drawn) | nt | nt | nt | nt | 4.9%
SMILES | FLuc modulator | Rab9 promoter act | NPC1 prom act | ELG1 genotox | SMN2 splice up
COc1ccc(NC(=O)CN(C)C(=O)c2cc3c(s2)CCC(C)C3)cc1 (stereo not drawn) | 15.1µM* | 3.6% | -4.0% | 10.2% | nt
Cc1[nH]n(-c2ccccc2)c(=O)c1/C=N/O | -15.7% | 14.8% | 0.3% | 1.4% | -20.0%
O=C(N/N=C/c1cc(Cl)cc([N+](=O)[O-])c1O)c1ccc2c(c1)OCO2 | 10.7µM* | -4.0% | -15.0% | 19.4% | nt
CCOC(=O)N/N=C\c1ccccc1OC/C=C/c1ccccc1 | 4.26µM* | 24.3% | ? | ? | nt
O=C(Nc1ccccc1)C1=C[C@@H](C2CC2)C[C@@H](OCCCCO)O1 | 16.9µM* | 1.0% | 0.0% | ? | nt
CCCCCC(=O)N1CC2(CC(c3cccc(NC(=O)COc4ccc(Cl)cc4)c3)=NO2)C[C@@H]1C(N)=O (stereo partly drawn) | 13.5µM* | -4.5% | -0.6% | -10.4% | nt
COc1ccc(N(C)C(=O)CCC(=O)Nc2ccc3nc(N4CCOCC4)cc(C)c3c2)c(OC)c1 | ? | 15.9% | -1.6% | -2.3% | nt
O=C(Nc1ccc2c(c1)OCO2)c1ccc(N2CCCC2)c([N+](=O)[O-])c1 | 19µM* | -1.3% | 13.7% | 3.1% | 24.4%
COCCNS(=O)(=O)c1ccc(-c2ccc(S(=O)(=O)NCCOC)cc2)cc1 | 4.26µM* | 1µM* | ? | ? | 20µM*
Cc1ccc(NC(=O)/C=C/c2ccc3c(c2)OCO3)cc1S(=O)(=O)N1CCOCC1 | 10.7µM* | -16.6% | -3.0% | -10.7% | -50.6%
O=c1oc2ccccc2c(Cl)c1CN1CCCCC1 | -0.8% | -0.2% | -22.2% | 2.2% | nt

Source: PubChem BioAssay (National Center for Advancing Translational Sciences (NCATS))
